Results filed as inconclusive are left out. Activity calls are given as the source filed them. Unless noted, calls follow the shape of the dose curve; as a rule, active = well fitted curve in the direction sought with a large enough effect; inconclusive = small, poorly fitted or top-dose-only effect, or another doubt; inactive = no such curve, though single readings can be large; an effect the other way counts as inactive or inconclusive.
Key:
[1] = Primary qHTS for inhibitors of La Crosse Virus (LACV) - induced cell death in SH-SY5Y cells (AID 1508616);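 also: top concentration of the series differs between compounds; 0% = infected DMSO wells and 100% = uninfected DMSO wells; higher means more rescue of cells from virus-induced death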
Outline: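 Cytopathicity rescue screen: compounds pinned onto SH-SY5Y cells, which are then infected with LACV (MOI 0.01) and held 6 days at 37C. Percent activity is scaled between infected DMSO control and uninfected DMSO control.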

[2] = biological target: Calcium and integrin-binding protein 1 (Homo sapiens) (UniProt Q99828); assay: Validation qHTS for Identification of Calcium Integrin Binding protein 1 (CIB1) Competitor (AID 1508618); also: % is scaled to controls: 0 for no effect and ±100 for the full control effect
Chain of Calcium and integrin-binding protein 1 (Homo sapiens) (Q99828 whole entry, looked up): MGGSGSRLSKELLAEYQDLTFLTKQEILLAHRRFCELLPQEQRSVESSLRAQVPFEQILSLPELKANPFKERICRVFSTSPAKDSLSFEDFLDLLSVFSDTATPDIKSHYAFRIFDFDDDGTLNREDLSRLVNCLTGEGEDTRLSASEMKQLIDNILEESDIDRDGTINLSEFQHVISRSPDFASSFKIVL
Outline: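 Fluorescence polarization with 1 uM CIB1-GST and 100 nM FITC-alphaIIb peptide in HEPES pH 7.4, NaCl, 5 mM CaCl2, Tween20. Compounds at up to 114 uM final, preincubated with protein 15 min; read after 15 min more at RT.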

[3] = biological target: Calcium and integrin-binding protein 1 (Homo sapiens) (UniProt Q99828); assay: Primary qHTS for Identification of Calcium Integrin Binding Protein 1 (CIB1) Competitor (AID 1508620);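 also: GST tagged CIB1 binding a fluorescein labelled alphaIIb integrin peptide tracer; top concentration of the series differs between compounds; % is scaled to controls: 0 for no effect and ±100 for the full control effect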
Outline: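 CIB1-GST (1 uM final) and compound incubated 15 min at room temperature before adding FITC-alphaIIb peptide tracer (100 nM final). Competition for binding read by fluorescence polarization (ex 480, em 540) after another 15 min at room temperature.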

[4] = Primary qHTS for small molecule stabilizers of the endoplasmic reticulum resident proteome: Secreted ER Calcium Modulated Protein (SERCaMP) assay (AID 1508630); also: % is scaled to controls: 0 for no effect and ±100 for the full control effect
Outline: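 The SH-SY5Y reporter protocol was run at 3 concentrations up to 38.3 uM (primary) or 11 concentrations (follow-up): 16 h compound, 100 nM thapsigargin for 4 h, then extracellular luciferase luminescence.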

[5] = A High-Content qHTS Against Drug Library for the Identification of Small Molecules that Inhibit DYT1 Early Onset Primary Dystonia-Associated Cell Pathology (AID 1645839; calls by dose curve; also: series mostly up to about 46 µM)
Outline: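 High-content imaging quantified EGFP-TorsinA mislocalization in HEK293-derived cells inducibly expressing DYT1 mutant torsinA, after 48 h exposure to compound given together with tetracycline induction. Cell count served as a toxicity channel alongside %pathology.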

[6] = biological target: Cytochrome P450 2D6 (Homo sapiens) (UniProt P10635); assay: Cytochrome P450 family 2 subfamily D member 6 (CYP2D6) small molecule antagonists: luciferase biochemical (cell-free) qHTS assay (AID 1645840; active = well fitted curve in the direction sought with a large enough effect in the repeat runs; an effect the other way counts as inactive or inconclusive; also: nearly all actives have a fitted effect of over 55% in size; also: potency is read from the fitted curve at half-maximal effect)
Chain of Cytochrome P450 2D6 (Homo sapiens) (P10635 whole entry, looked up): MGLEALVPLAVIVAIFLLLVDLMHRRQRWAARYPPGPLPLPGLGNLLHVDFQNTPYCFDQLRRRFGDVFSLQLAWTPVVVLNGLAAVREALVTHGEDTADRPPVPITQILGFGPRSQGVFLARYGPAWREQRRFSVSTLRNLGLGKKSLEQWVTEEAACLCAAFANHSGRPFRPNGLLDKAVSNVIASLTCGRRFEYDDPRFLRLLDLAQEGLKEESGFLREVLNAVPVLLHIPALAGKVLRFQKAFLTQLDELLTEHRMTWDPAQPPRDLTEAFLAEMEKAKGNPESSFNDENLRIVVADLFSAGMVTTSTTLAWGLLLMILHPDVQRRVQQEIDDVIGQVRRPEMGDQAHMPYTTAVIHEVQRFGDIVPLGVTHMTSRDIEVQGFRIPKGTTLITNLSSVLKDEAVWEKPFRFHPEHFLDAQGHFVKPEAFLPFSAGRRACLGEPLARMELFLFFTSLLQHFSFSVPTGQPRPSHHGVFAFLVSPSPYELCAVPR
Outline: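 P450-Glo CYP2D6 system: proluciferin substrate converted by enzyme to luciferin, read by luminescence proportional to activity. Enzyme-substrate mix with compound 10 min at room temperature, then NADPH regeneration 1 h before detection reagent.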

[7] = biological target: Cytochrome P450 2C9 (Homo sapiens) (UniProt P11712); assay: Cytochrome P450 family 2 subfamily C member 9 (CYP2C9) small molecule antagonists: luciferase biochemical (cell-free) qHTS assay (AID 1645842; active = well fitted curve in the direction sought with a large enough effect in the repeat runs; an effect the other way counts as inactive or inconclusive; also: nearly all actives have a fitted effect of over 55% in size; also: potency is read from the fitted curve at half-maximal effect)
Chain of Cytochrome P450 2C9 (Homo sapiens) (P11712 whole entry, looked up): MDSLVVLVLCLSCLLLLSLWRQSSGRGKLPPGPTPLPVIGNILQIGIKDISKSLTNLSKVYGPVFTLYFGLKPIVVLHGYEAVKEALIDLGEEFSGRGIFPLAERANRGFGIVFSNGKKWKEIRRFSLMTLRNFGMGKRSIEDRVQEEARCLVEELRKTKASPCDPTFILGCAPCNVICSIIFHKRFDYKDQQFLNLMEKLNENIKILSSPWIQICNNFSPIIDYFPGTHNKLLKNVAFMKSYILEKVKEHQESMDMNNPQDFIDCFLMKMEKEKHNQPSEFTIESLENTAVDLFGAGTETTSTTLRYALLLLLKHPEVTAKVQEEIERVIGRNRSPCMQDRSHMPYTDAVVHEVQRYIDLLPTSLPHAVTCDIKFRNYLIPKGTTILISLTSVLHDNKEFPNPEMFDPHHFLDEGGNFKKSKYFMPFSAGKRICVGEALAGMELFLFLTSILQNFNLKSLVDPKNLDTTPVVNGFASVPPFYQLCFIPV
Outline: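 P450-Glo CYP2C9 system: proluciferin substrate with enzyme in mix containing 0.4% BSA, 10 min at room temperature, then NADPH regeneration solution added and incubated 1 h at 37C. Detection reagent stopped reaction; luminescence read after 20 min as RLU.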

Papain (Carica papaya) = Papain (Carica papaya) (UniProt P00784); assay: Primary qHTS assay for inhibitors of the protease papain (AID 1645873);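 also: papain turnover of Z-FR-AMC read as the AMC fluorescence gain over 10 min; series mostly up to about 50 µM; % is scaled to controls: 0 for no effect and ±100 for the full control effect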
Chain of Papain (Carica papaya) (P00784 whole entry, looked up, the tested form may be a part): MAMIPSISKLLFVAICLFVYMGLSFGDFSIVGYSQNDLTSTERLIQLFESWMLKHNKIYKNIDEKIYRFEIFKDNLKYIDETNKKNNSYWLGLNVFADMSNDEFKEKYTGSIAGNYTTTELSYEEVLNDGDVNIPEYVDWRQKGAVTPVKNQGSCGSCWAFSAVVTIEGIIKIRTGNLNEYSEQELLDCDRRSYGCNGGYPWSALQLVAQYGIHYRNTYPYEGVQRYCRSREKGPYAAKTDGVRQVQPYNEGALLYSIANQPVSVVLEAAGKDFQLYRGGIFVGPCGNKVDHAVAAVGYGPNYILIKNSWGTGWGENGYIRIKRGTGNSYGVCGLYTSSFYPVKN

[8] = Primary qHTS for inhibitors of nuclear receptor binding SET domain protein 2 (NSD2) in an isogenic RCH-ACV NSD2 p.E1099K mutant (9B) (AID 1645876); also: nearly all actives have a fitted effect of over 70% in size
[9] = biological target: Cytochrome P450 3A4 (Homo sapiens) (UniProt P08684); assay: Cytochrome P450 family 3 subfamily A member 4 (CYP3A4) small molecule antagonists: luciferase qHTS assay (AID 1645841; active = well fitted curve in the direction sought with a large enough effect in the repeat runs; an effect the other way counts as inactive or inconclusive; also: nearly all actives have a fitted effect of over 45% in size)
Chain of Cytochrome P450 3A4 (Homo sapiens) (P08684 whole entry, looked up): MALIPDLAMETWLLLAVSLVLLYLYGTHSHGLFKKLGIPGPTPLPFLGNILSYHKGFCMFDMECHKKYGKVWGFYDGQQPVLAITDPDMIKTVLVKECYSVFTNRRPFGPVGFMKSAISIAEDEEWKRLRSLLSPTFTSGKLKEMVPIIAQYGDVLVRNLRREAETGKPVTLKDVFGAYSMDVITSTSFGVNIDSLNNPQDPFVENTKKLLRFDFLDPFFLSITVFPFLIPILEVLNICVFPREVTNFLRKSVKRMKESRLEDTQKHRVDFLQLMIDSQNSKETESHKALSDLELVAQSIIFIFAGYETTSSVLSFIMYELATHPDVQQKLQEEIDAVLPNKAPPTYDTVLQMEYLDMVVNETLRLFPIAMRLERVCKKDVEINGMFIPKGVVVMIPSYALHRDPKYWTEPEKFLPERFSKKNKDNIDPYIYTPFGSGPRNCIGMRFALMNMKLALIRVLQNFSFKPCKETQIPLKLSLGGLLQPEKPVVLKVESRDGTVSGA
Outline: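 Luminescent CYP3A4 activity readout: compounds plus enzyme-substrate mix 10 min at room temperature, reaction started with NADPH regenerating system for 1 h, stopped with detection reagent, read after 20 min. Ketoconazole served as control.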

[10] = Cell Viability qHTS for small molecule stabilizers of the endoplasmic reticulum resident proteome (AID 1508629); conditions: cell viability counter-screen, 100 nM thapsigargin for final 4 h
[11] = Counterscreen qHTS for small molecule stabilizers of the endoplasmic reticulum resident proteome: GLuc-NoTag assay (AID 1508627);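 also: SH-SY5Y cells given compound then 100 nM thapsigargin to empty ER calcium; series mostly up to about 76 µM; 0% = thapsigargin alone and -100% = DMSO vehicle control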
Outline: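 Counterscreen line: SH-SY5Y-GLuc-NoTag cells, treated with compound 19 hr before a 4 hr, 100 nM thapsigargin calcium depletion. Secreted Gaussia luciferase in the medium was measured by luminescence after coelenterazine was added (0.07x final), with cells unlysed.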

[12] = Primary qHTS for inhibitors of nuclear receptor binding SET domain protein 2 (NSD2) in an RCH-ACV wild type WT cells (2C) (AID 1645877); also: % is scaled to controls: 0 for no effect and ±100 for the full control effect; nearly all actives have a fitted effect of over 70% in size

CN1CCN(CC(=O)N2c3ccccc3C(=O)Nc3cccnc32)CC1
inactive: Potency [1] | outcome [2] | activity change, negative = inhibition [3] -0.936% [at 12.4 µM] | Potency [4] | % pathology change, negative = correction [5] 18.1% [at 4.63 µM] | activity change, negative = inhibition [6] 3.24% [at 4.83 µM] | activity change, negative = inhibition [7] 3.44% [at 4.83 µM] | Potency (Papain (Carica papaya))

CCO/C([O-])=N/c1c[n+](N2CCOCC2)no1
inactive: Potency [1] | outcome [2] | Potency [3] | Potency [4] | Potency [5] | Potency [6] | Potency [7] | Potency (Papain (Carica papaya)) | Potency [8]

CN(C)[C@@H]1C(=O)C(C(N)=O)=C(O)[C@@]2(O)C(=O)C3=C(O)c4c(O)ccc(Cl)c4[C@@H](O)[C@H]3C[C@@H]12
inactive: Potency [1] | outcome [2] | Potency [3] | Potency [4] | Potency [5] | Potency [6] | outcome [9]

CNC1(C)C2CCC(C2)C1(C)C (configuration not stated)
inactive: Potency [1] | outcome [2] | Potency [3] | Potency [4] | Potency [5] | Potency [6] | Potency [7] | Potency (Papain (Carica papaya)) | Potency [8]

CN(C)CCCN1c2ccccc2Sc2ccccc21
inactive: Potency [1] | outcome [2] | Potency [3] | max response [10] -13.5% | Potency (Papain (Carica papaya))

CN(C)CC/C=C1\c2ccccc2COc2ccccc21
inactive: Potency [1] | outcome [2] | Potency [3] | Potency [11] | Potency [7] | Potency (Papain (Carica papaya))
active: Potency [6] 1.95 µM

O=C(CCNNC(=O)c1ccncc1)NCc1ccccc1
inactive: Potency [1] | outcome [2] | Potency [3] | Potency [4] | Potency [5] | Potency (Papain (Carica papaya)) | Potency [8]
active: Potency [6] 15.5 µM | Potency [7] 5.49 µM

NC/C=C/C(=O)O
inactive: Potency [1] | outcome [2] | Potency [3] | Potency [4] | Potency [5] | Potency [6] | Potency [7] | Potency (Papain (Carica papaya)) | Potency [8]

C[N+](C)(C)CCOC(=O)CCC(=O)OCC[N+](C)(C)C
inactive: Potency [1] | outcome [2] | Potency [3] | Potency [4] | Potency [5] | Potency [6] | Potency [7] | Potency (Papain (Carica papaya)) | Potency [8]

C[C@]12CCC(=O)C=C1CC[C@@H]1[C@@H]2CC[C@@]2(C)[C@H]1CC[C@]2(O)C(=O)CO
inactive: Potency [1] | outcome [2] | Potency [3] | Potency [4] | Potency [5] | Potency [6] | Potency [7]

CC(=O)OC(C)C[N+](C)(C)C (configuration not stated)
inactive: Potency [1] | outcome [2] | Potency [3] | Potency [4] | Potency [5] | Potency [7] | Potency (Papain (Carica papaya)) | Potency [8]

CCCN(CCC)C(=O)C(CCC(=O)O)NC(=O)c1ccccc1 (configuration not stated)
inactive: Potency [1] | outcome [2] | Potency [3] | Potency [4] | Potency [5] | Potency [6] | Potency [7] | Potency (Papain (Carica papaya)) | Potency [8] | Potency [12]

— PubChem BioAssay (NCATS)
